# In the supplement of paper PMC8728848:
# Many of the other results were omitted from the sample, so the strongest signals are more common in it than they were.
# B1: Epa21 (Candida glabrata) (protein)
# chain: MGSSHHHHHHSSGLVPRGSHMASTPNIESHPQGCSPVDTSGIKPGLKMDLYRFPITPPGTGCWSWDWLTVTPDFPRSGYWKWPKIAEVDGVVGPLHLDSGHPTCDPLTSVLPHGFNYLQSITTTNFTMVLHGYFVPKQSGKYTFEFKADDALLLNLGAGNAFSCCDYNNSQYNQGEYLAYAIWSKNNQTATLYLEKGIYYPIRVFYHNRCCGAYMDVVYYFNDSPIPNRDFSGLLFSIPDSDSCDANI
# Columns and labels:
# Assay in all cases: glycan array binding signal (z-score within array); higher = stronger binding
# Conditions in all cases: glycan notation: IUPAC condensed, linker removed
# [1] = target: Fuc(a1-2)Gal(b1-4)Fuc(a1-3)]GlcNAc(b1-2)Man(a1-3)[Fuc(a1-2)Gal(b1-4)[Fuc(a1-3)]GlcNAc(b1-2)Man(a1-6)]Man(b1-4)GlcNAc(b1-4)GlcNAc
# In short: (§1)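 From the Consortium for Functional Glycomics database, 3228 arrays were curated, keeping only those whose protein sequence was available. Binding is given as a within-array Z-score averaged across arrays sharing a protein sequence and across linkers. Negative Z-scores can be read as non-binding.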
# [2] = target: Fuc(a1-2)Gal(b1-4)GlcNAc(b1-3)[Fuc(a1-2)Gal(b1-4)GlcNAc(b1-6)]GalNAc
# In short: as §1
# [3] = target: Fuc(a1-2)Gal6S(b1-3)GlcNAc6S
# In short: as §1
# [4] = target: Fuc(a1-2)[Gal(a1-3)]Gal(b1-3)GlcNAc(b1-2)Man(a1-3)[Fuc(a1-2)[Gal(a1-3)]Gal(b1-3)GlcNAc(b1-2)Man(a1-6)]Man(b1-4)GlcNAc(b1-4)GlcNAc
# In short: as §1
# [5] = target: Fuc(a1-2)[Gal(a1-3)]Gal(b1-4)GlcNAc(b1-6)GalNAc
# In short: as §1
# [6] = target: Fuc(a1-2)[GalNAc(a1-3)]Gal(b1-4)GlcNAc(b1-6)GalNAc
# In short: as §1
# [7] = target: Fuc(a1-2)[GalNAc(a1-3)]Gal(b1-4)[Fuc(a1-3)]GlcNAc
# In short: as §1
# [8] = target: Fuc(a1-3)[Gal(b1-4)]GlcNAc(b1-2)Man
# In short: as §1
# [9] = target: Fuc(a1-3)[Gal(b1-4)]GlcNAc(b1-3)Gal(b1-4)[Fuc(a1-3)]GlcNAc
# In short: as §1
# [10] = target: Fuc(b1-3)GlcNAc
# In short: as §1
# [11] = target: Gal(a1-3)Gal(b1-4)Glc
# In short: as §1
# [12] = target: Gal(a1-3)Gal(b1-4)GlcNAc(b1-3)GalNAc
# In short: as §1
# [13] = target: Gal(a1-3)GalNAc
# In short: as §1
# [14] = target: Gal(a1-4)GlcNAc
# In short: as §1
# [15] = target: Gal(b1-3)GlcNAc(b1-3)Gal(b1-4)GlcNAc
# In short: as §1
# [16] = target: Gal(b1-3)GlcNAc(b1-3)Gal(b1-4)[Fuc(a1-3)]GlcNAc(b1-6)[Gal(b1-3)GlcNAc(b1-3)]Gal(b1-4)Glc
# In short: as §1
# [17] = target: Gal(b1-3)GlcNAc(b1-3)GalNAc
# In short: as §1
# [18] = target: Gal(b1-4)GlcNAc(b1-2)Man(a1-3)[Gal(b1-4)GlcNAc(b1-2)Man(a1-6)][GlcNAc(b1-4)]Man(b1-4)GlcNAc(b1-4)[Fuc(a1-6)]GlcNAc
# In short: as §1
# [19] = target: Gal(b1-4)GlcNAc(b1-3)Gal(b1-4)GlcNAc(b1-3)Gal(b1-4)GlcNAc(b1-2)Man(a1-3)[Gal(b1-4)GlcNAc(b1-3)Gal(b1-4)GlcNAc(b1-3)Gal(b1-4)GlcNAc(b1-2)Man(a1-6)]Man(b1-4)GlcNAc(b1-4)GlcNAc
# In short: as §1
# [20] = target: Gal(b1-4)GlcNAc(b1-3)Gal(b1-4)GlcNAc(b1-3)[Gal(b1-4)GlcNAc(b1-3)Gal(b1-4)GlcNAc(b1-6)]GalNAc
# In short: as §1
# [21] = target: Gal(b1-4)GlcNAc(b1-3)Gal(b1-4)GlcNAc(b1-6)[Gal(b1-3)]GalNAc
# In short: as §1
# [22] = target: Gal(b1-4)GlcNAc(b1-3)Gal(b1-4)[Fuc(a1-3)]GlcNAc(b1-3)Gal(b1-4)[Fuc(a1-3)]GlcNAc
# In short: as §1
# [23] = target: Gal(b1-4)GlcNAc(b1-6)GalNAc
# In short: as §1
# [24] = target: Gal6S(b1-4)Glc6S
# In short: as §1
# [25] = target: Gal6S(b1-4)GlcNAc6S
# In short: as §1
# [26] = target: GalNAc(b1-4)GlcNAc(b1-2)Man(a1-3)[GalNAc(b1-4)GlcNAc(b1-2)Man(a1-6)]Man(b1-4)GlcNAc(b1-4)GlcNAc
# In short: as §1
# [27] = target: GlcA(b1-3)GlcNAc
# In short: as §1
# [28] = target: GlcNAc(a1-4)Gal(b1-4)GlcNAc
# In short: as §1
# [29] = target: GlcNAc(b1-2)Gal(b1-3)GalNAc
# In short: as §1
# [30] = target: GlcNAc(b1-6)Gal(b1-4)GlcNAc
# In short: as §1
# [31] = target: Man(a1-2)Man(a1-2)Man(a1-6)[Man(a1-3)]Man
# In short: as §1
# [32] = target: Man(a1-3)[Man(a1-6)]Man(a1-6)[Man(a1-3)]Man
# In short: as §1
# [33] = target: Neu5Ac(a2-3)Gal(b1-3)GlcNAc(b1-3)Gal(b1-3)GlcNAc
# In short: as §1
# [34] = target: Neu5Ac(a2-3)Gal(b1-3)GlcNAc(b1-3)Gal(b1-4)GlcNAc
# In short: as §1
# [35] = target: Neu5Ac(a2-3)Gal(b1-3)[Neu5Ac(a2-6)]GlcNAc(b1-3)[Fuc(a1-3)[Gal(b1-4)]GlcNAc(b1-6)]Gal(b1-4)Glc
# In short: as §1
# [36] = target: Neu5Ac(a2-3)Gal(b1-4)GlcNAc(b1-2)Man
# In short: as §1
# [37] = target: Neu5Ac(a2-3)Gal(b1-4)GlcNAc(b1-3)Gal(b1-4)GlcNAc(b1-3)GalNAc
# In short: as §1
# [38] = target: Neu5Ac(a2-3)Gal(b1-4)GlcNAc(b1-3)[Neu5Ac(a2-3)Gal(b1-4)GlcNAc(b1-6)]GalNAc
# In short: as §1
# [39] = target: Neu5Ac(a2-3)Gal(b1-4)[Fuc(a1-3)]GlcNAc(b1-3)GalNAc
# In short: as §1
# [40] = target: Neu5Ac(a2-6)Gal(b1-4)GlcNAc(b1-2)Man
# In short: as §1
# [41] = target: Neu5Ac(a2-6)Gal(b1-4)GlcNAc(b1-2)Man(a1-3)[Gal(b1-4)GlcNAc(b1-2)Man(a1-6)]Man(b1-4)GlcNAc(b1-4)GlcNAc
# In short: as §1
# [42] = target: Neu5Ac(a2-6)Gal(b1-4)GlcNAc(b1-3)Gal(b1-4)GlcNAc
# In short: as §1
# [43] = target: Neu5Ac(a2-6)Gal(b1-4)GlcNAc(b1-3)Gal(b1-4)GlcNAc(b1-2)Man(a1-3)[Neu5Ac(a2-6)Gal(b1-4)GlcNAc(b1-3)Gal(b1-4)GlcNAc(b1-2)Man(a1-6)]GalNAc
# In short: as §1
# [44] = target: Neu5Ac(a2-6)Gal(b1-4)GlcNAc(b1-3)Gal(b1-4)GlcNAc(b1-3)Gal(b1-4)GlcNAc(b1-2)Man(a1-3)[Neu5Ac(a2-6)Gal(b1-4)GlcNAc(b1-3)Gal(b1-4)GlcNAc(b1-3)Gal(b1-4)GlcNAc(b1-2)Man(a1-6)]GalNAc
# In short: as §1
# [45] = target: Neu5Ac(a2-6)Gal(b1-4)GlcNAc(b1-3)Gal(b1-4)[Fuc(a1-3)]GlcNAc(b1-3)Gal(b1-4)[Fuc(a1-3)]GlcNAc
# In short: as §1
# [46] = target: Neu5Ac9Ac(a2-3)Gal(b1-3)GlcNAc
# In short: as §1
binder,measurement,setting,value
B1,glycan array binding signal (z-score),[1],2.49
same,glycan array binding signal (z-score),[2],-0.296
same,glycan array binding signal (z-score),[3],4.29
same,glycan array binding signal (z-score),[4],-0.507
same,glycan array binding signal (z-score),[5],-0.214
same,glycan array binding signal (z-score),[6],-0.634
same,glycan array binding signal (z-score),[7],-0.093
same,glycan array binding signal (z-score),[8],-0.558
same,glycan array binding signal (z-score),[9],0.064
same,glycan array binding signal (z-score),[10],-1.01
same,glycan array binding signal (z-score),[11],-0.176
same,glycan array binding signal (z-score),[12],1.03
same,glycan array binding signal (z-score),[13],-0.135
same,glycan array binding signal (z-score),[14],4.26
same,glycan array binding signal (z-score),[15],-0.56
same,glycan array binding signal (z-score),[16],-0.438
same,glycan array binding signal (z-score),[17],-0.317
same,glycan array binding signal (z-score),[18],-0.687
same,glycan array binding signal (z-score),[19],2.55
same,glycan array binding signal (z-score),[20],1.89
same,glycan array binding signal (z-score),[21],2.73
same,glycan array binding signal (z-score),[22],-0.493
same,glycan array binding signal (z-score),[23],-0.047
same,glycan array binding signal (z-score),[24],2.89
same,glycan array binding signal (z-score),[25],3.19
same,glycan array binding signal (z-score),[26],0.288
same,glycan array binding signal (z-score),[27],0.14
same,glycan array binding signal (z-score),[28],-0.35
same,glycan array binding signal (z-score),[29],-0.466
same,glycan array binding signal (z-score),[30],0.013
same,glycan array binding signal (z-score),[31],-0.531
same,glycan array binding signal (z-score),[32],-0.026
same,glycan array binding signal (z-score),[33],-0.487
same,glycan array binding signal (z-score),[34],-0.39
same,glycan array binding signal (z-score),[35],-0.237
same,glycan array binding signal (z-score),[36],2.68
same,glycan array binding signal (z-score),[37],3.03
same,glycan array binding signal (z-score),[38],0.888
same,glycan array binding signal (z-score),[39],1.87
same,glycan array binding signal (z-score),[40],-0.212
same,glycan array binding signal (z-score),[41],-0.438
same,glycan array binding signal (z-score),[42],-0.589
same,glycan array binding signal (z-score),[43],2.55
same,glycan array binding signal (z-score),[44],5.42
same,glycan array binding signal (z-score),[45],-0.189
same,glycan array binding signal (z-score),[46],-0.318
